Assay [1] is described as follows: qHTS assay to identify small molecule antagonists of the glucocorticoid receptor (GR) signaling pathway - cell viability counter screen (AID 720693). Also: nearly all actives have a fitted effect of over 55% in size. A general note: Quantitative high-throughput screening tests each substance at several concentrations.
Assay [2] in a line: qHTS assay for identifying genotoxic compounds that show differential cytotoxicity against isogenic chicken DT40 cell lines with known DNA damage response pathways - wild type cell line (AID 743012). Also: nearly all actives have a fitted effect of over 60% in size. Also: potency is read from the fitted curve at half-maximal effect. The essentials: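 Viability by ATP luminescence (CellTiter-Glo, 30 min RT) after 40 h compound treatment at 37 C/5% CO2, using 300 parental DNA repair-proficient DT40 cells per well.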

Assay [3] can be described thus: qHTS assay for identifying genotoxic compounds that show differential cytotoxicity against isogenic chicken DT40 cell lines with known DNA damage response pathways - Rev3 mutant cell line (AID 743014). Also: nearly all actives have a fitted effect of over 55% in size. Also: potency is read from the fitted curve at half-maximal effect.
The nature of assay [4]: qHTS assay to identify small molecule antagonists of the androgen receptor (AR) signaling pathway - cell viability counter screen (AID 743033; also: nearly all actives have a fitted effect of over 45% in size).
A short description of assay [5]: qHTS assay to identify small molecule antagonists of the androgen receptor (AR) signaling pathway using the MDA cell line - cell viability counter screen (AID 743041; also: nearly all actives have a fitted effect of over 45% in size). Put shortly:
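Cytotoxicity counter screen: MDA-kb2 AR-luc cells, compound + R1881, 16 h, 37C, 0% CO2; CellTiter-Fluor added at 15.5 h, fluorescence read after 30 min.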

Assay [6] in a line: qHTS assay to identify small molecule antagonists of the thyroid receptor (TR) signaling pathway - cell viability counter screen (AID 743064). Also: nearly all actives have a fitted effect of over 50% in size. Also: potency is read from the fitted curve at half-maximal effect. Put shortly: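 In rat pituitary GH3.TRE-Luc reporter cells co-exposed to compound and 1 nM T3 for 23.5 h, cytotoxicity was assessed with CellTiter-Fluor in the same wells, read by fluorescence.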
The nature of assay [7]: qHTS assay to identify small molecule antagonists of the thyroid receptor (TR) signaling pathway (AID 743065). Also: nearly all actives have a fitted effect of over 55% in size. Also: potency is read from the fitted curve at half-maximal effect. The essentials:
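GH3.TRE-Luc rat pituitary cells (two TREs driving luciferase) were dosed with compound, then stimulated with 1 nM T3 (final) for 23.5 h at 37 C. ONE-Glo luminescence was the read-out, with CellTiter-Fluor fluorescence as the cytotoxicity counter-screen.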

Assay [8] deals with thyroid hormone receptor (rat, GH3 cells). The experiment in a line: qHTS assay to identify small molecule agonists of the thyroid receptor (TR) signaling pathway (AID 743066; calls by dose curve).
A short description of assay [9]: qHTS assay to identify small molecule antagonists of the estrogen receptor alpha (ER-alpha) signaling pathway - cell viability counter screen (AID 743074; calls by dose curve;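 also: HEK293 cells carrying ER-alpha-UAS-bla reporter stimulated with 17beta-estradiol; nearly all actives have a fitted effect of over 45% in size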; also: potency is read from the fitted curve at half-maximal effect).
A short description of assay [10]: qHTS assay to identify small molecule antagonists of the estrogen receptor alpha (ER-alpha) signaling pathway using the BG1 cell line - cell viability counter screen (AID 743081).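 Also: compound given together with 17beta-estradiol as the ER stimulus; nearly all actives have a fitted effect of over 45% in size.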
In another assay the target is Aromatase (Homo sapiens) (UniProt P11511). The experiment in a line: qHTS assay to identify aromatase inhibitors (AID 743083). Also: nearly all actives have a fitted effect of over 55% in size. Also: potency is read from the fitted curve at half-maximal effect.
The target in assay [11] is Estrogen receptor (Homo sapiens) (UniProt P03372). The experiment in a line: qHTS assay to identify small molecule agonists of the estrogen receptor alpha (ER-alpha) signaling pathway (AID 743075; calls by dose curve;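 also: HEK293 GripTite cells with ER-alpha and UAS-driven beta-lactamase reporter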; also: potency is read from the fitted curve at half-maximal effect).
For assay [12] the target is unchanged. The experiment in a line: qHTS assay to identify small molecule agonists of the estrogen receptor alpha (ER-alpha) signaling pathway using the BG1 cell line (AID 743079). Also: nearly all actives have a fitted effect of over 20% in size. Also: potency is read from the fitted curve at half-maximal effect.
For assay [13] the target is unchanged. The experiment in a line: qHTS assay to identify small molecule antagonists of the estrogen receptor alpha (ER-alpha) signaling pathway (AID 743069; active = well fitted curve in the direction sought with a large enough effect in the signal ratio in the repeat runs, not every such curve was filed as active; the % refers to the signal ratio). Put shortly: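 Beta-lactamase FRET fluorescence is read after 2 hr at room temperature with LiveBLAzer B/G substrate. Before that, ER-alpha-bla HEK293 cells sit 4 hr after plating, then receive compound plus 17beta-estradiol and incubate 18 hr at 37C.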

A short description of assay [14]: qHTS assay to identify small molecule antagonists of the estrogen receptor alpha (ER-alpha) signaling pathway using the BG1 cell line (AID 743080; calls by dose curve;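 also: BG1 cells stimulated with 17beta-estradiol alongside compound; nearly all actives have a fitted effect of over 25% in size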). The essentials:
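Luciferase inhibition measured with ONE-Glo after 30 min at RT in BG1Luc4E2 cells given test compounds and 17beta-estradiol for 21.5 h at 37 C; CellTiter-Fluor viability read in the same wells beforehand.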

Assay [15] in a line: qHTS assay for identifying genotoxic compounds that show differential cytotoxicity against isogenic chicken DT40 cell lines with known DNA damage response pathways - Rad54/Ku70 mutant cell line (AID 743015). Also: nearly all actives have a fitted effect of over 60% in size. Also: potency is read from the fitted curve at half-maximal effect.
In assay [16] the target is Androgen receptor (Homo sapiens) (UniProt P10275). Kind of assay: qHTS assay to identify small molecule antagonists of the androgen receptor (AR) signaling pathway (AID 743035; active = well fitted inhibition curve with a large enough effect in the signal ratio in the repeat runs, not every such curve was filed as active; the % refers to the signal ratio). Put shortly:
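Antagonist mode: AR-bla HEK293 cells co-treated with test compounds and agonist R1881 for 16 h at 37C, 5% CO2. Beta-lactamase activity read as FRET fluorescence after 2 h room-temperature substrate loading.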

For assay [17] the target is unchanged. Kind of assay: qHTS assay to identify small molecule agonists of the androgen receptor (AR) signaling pathway (AID 743036; active = well fitted activation curve with a large enough effect in the signal ratio in the repeat runs, with a control signal flat, not every such curve was filed as active; the % refers to the signal ratio). The essentials:
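Cell-based FRET reporter assay: HEK293 line with a UAS-beta-lactamase construct, compounds added in DMSO, 16 h exposure at 37C, then 2 h substrate step at room temperature and fluorescence intensity read.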

Assay [18] has the same target. Kind of assay: qHTS assay to identify small molecule agonists of the androgen receptor (AR) signaling pathway using the MDA cell line (AID 743040; also: nearly all actives have a fitted effect of over 20% in size). The settings on record: MDA-kb2 AR-luc cells, MMTV luciferase, 16 h; activity change: at 70.3 µM (top of the series), stronger effect = higher value. Put shortly: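 Luciferase read-out, ONE-Glo, 30 min RT. Cells: MDA-kb2 AR-luc, MMTV promoter with AR and GR response elements. Compound exposure 16 h, 37C, 0% CO2, after 5 h pre-incubation. qHTS agonist mode.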

The target is the same in assay [19]. The experiment in a line: qHTS assay to identify small molecule antagonists of the androgen receptor (AR) signaling pathway using the MDA cell line (AID 743042; also: nearly all actives have a fitted effect of over 55% in size; also: potency is read from the fitted curve at half-maximal effect). The essentials: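 MDA-kb2 breast carcinoma cells carrying MMTV-luciferase (AR/GR responsive) were co-treated with compounds and the agonist R1881 for 16 h at 37C. Inhibition read as ONE-Glo luminescence; CellTiter-Fluor fluorescence measured in parallel for cytotoxicity.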

Molecules are shown by their SMILES. “And” between values parts separate entries of the source, which are not always exact repeats. Identical values can stand only once. Results filed as inconclusive are left out. Where a structure was tested more than once in an assay, its records may differ in their call. The source made the active and inactive calls. Unless noted, calls follow the shape of the dose curve; as a rule, active = well fitted curve in the direction sought with a large enough effect in the repeat runs; inconclusive = weak or mixed curves; inactive = no such curve, though single readings can be large; an effect the other way counts as inactive or inconclusive.

Sequence of Androgen receptor (Homo sapiens) (P10275 whole entry, looked up): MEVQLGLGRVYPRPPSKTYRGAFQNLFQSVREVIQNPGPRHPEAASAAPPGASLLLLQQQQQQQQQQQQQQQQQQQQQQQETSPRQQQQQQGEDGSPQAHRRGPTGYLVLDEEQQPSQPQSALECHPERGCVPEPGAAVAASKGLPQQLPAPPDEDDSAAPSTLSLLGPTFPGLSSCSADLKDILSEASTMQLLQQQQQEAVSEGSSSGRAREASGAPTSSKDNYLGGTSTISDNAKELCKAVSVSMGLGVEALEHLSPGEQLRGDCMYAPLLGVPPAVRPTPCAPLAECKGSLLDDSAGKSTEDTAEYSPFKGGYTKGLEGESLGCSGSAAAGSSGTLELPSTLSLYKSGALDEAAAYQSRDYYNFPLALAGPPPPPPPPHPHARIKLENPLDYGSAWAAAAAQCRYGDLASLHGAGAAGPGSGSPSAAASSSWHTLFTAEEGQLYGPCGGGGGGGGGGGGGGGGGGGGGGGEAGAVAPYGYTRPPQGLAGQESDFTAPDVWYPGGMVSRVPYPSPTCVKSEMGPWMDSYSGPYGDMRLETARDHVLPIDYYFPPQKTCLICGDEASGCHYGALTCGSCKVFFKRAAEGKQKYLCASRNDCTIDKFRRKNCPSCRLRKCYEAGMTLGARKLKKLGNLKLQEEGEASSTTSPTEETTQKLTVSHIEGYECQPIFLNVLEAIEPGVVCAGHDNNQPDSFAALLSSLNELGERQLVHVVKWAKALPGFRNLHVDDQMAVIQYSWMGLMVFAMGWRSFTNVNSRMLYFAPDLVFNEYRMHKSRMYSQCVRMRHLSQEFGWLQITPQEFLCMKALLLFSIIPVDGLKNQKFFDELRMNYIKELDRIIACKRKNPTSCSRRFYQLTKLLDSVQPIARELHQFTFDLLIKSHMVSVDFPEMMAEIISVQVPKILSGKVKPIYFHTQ
Sequence of Estrogen receptor (Homo sapiens) (P03372 whole entry, looked up): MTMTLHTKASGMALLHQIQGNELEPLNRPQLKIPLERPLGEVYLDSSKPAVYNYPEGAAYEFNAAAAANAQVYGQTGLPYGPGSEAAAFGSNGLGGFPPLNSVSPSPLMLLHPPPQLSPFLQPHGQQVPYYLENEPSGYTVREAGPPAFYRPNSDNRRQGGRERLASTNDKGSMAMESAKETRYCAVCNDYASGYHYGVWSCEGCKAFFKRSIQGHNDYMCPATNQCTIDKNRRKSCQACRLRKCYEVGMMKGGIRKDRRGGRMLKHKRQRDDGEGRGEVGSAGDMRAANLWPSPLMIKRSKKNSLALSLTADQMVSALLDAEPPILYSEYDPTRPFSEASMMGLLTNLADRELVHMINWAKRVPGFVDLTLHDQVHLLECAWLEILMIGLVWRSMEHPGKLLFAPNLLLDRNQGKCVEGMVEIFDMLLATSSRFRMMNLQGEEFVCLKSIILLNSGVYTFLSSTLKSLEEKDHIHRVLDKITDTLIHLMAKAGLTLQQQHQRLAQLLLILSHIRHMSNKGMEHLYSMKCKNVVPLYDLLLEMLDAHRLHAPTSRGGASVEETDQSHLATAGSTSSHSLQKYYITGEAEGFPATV
Sequence of Aromatase (Homo sapiens) (P11511 whole entry, looked up): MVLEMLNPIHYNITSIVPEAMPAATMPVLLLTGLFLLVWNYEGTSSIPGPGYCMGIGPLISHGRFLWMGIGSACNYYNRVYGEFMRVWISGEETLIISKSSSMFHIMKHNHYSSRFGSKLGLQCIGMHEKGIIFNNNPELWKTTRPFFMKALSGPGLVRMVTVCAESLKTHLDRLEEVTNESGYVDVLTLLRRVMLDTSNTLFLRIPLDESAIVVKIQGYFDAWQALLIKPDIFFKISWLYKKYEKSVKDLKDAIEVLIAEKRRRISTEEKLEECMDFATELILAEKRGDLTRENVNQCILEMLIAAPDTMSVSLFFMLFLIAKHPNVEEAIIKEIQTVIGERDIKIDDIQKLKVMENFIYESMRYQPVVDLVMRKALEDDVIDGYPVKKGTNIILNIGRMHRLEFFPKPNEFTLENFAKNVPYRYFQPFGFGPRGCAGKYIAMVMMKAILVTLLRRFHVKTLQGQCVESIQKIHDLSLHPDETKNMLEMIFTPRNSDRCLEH

Regarding `CN(C)c1ccc(C(=O)c2ccc(N(C)C)cc2)cc1`, the Potency result in [1], in assay [4], in assay [5], in assay [8], in [9] and in [10] was “inactive” each time. Moreover, in the assay with Aromatase (Homo sapiens), the Potency entry is “inactive”. Further, the Potency in [2] was 1.52 µM (active) and 1.37 µM (active); in [3] it was 762 nM (active) and 969 nM (active); in [6], 30.3 µM (active) and inactive; in [7], 5.39 µM (active) and 1.09 µM (active).

With `Cc1c(COC(=O)[C@@H]2[C@H](/C=C(\Cl)C(F)(F)F)C2(C)C)cccc1-c1ccccc1`, the Potency entry in assay [1], in [2], in assay [3], in assay [4], in assay [5] and in assay [8] was “inactive” each time. Also, the Potency entry (in assay [11]; in assay [12]; in assay [10]; in the assay with Aromatase (Homo sapiens)) was “inactive” each time. The Potency was 15 µM (active) and 15.3 µM (active) in [7]; 26.9 µM (active) in [9].

On to `Brc1ccc(Oc2cc(Br)c(Br)cc2Br)c(Br)c1`, for which the Potency result in assay [1], in [2], in assay [3], in [4], in [5] and in assay [8] was “inactive” each time. Further, the Potency entry (in assay [13]; in [9]; in assay [11]; in assay [14]; in [10]; in the assay with Aromatase (Homo sapiens)) was “inactive” each time. Also, the Potency is 48.9 µM (active) in [6]; “inactive and 61.6 µM (active)” in [12].

As for `C[C@]12CCC(=O)C(O)=C1CC[C@@H]1[C@@H]2CC[C@]2(C)C(=O)CC[C@@H]12`, the Potency entry in [1], in [4], in [5], in [6], in [7] and in assay [8] was “inactive” throughout. For the same molecule, the Potency entry in assay [9], in [14] and in assay [10] was “inactive” in each case. The Potency in assay [2] is 29.8 µM (active) and 26.6 µM (active); in assay [15], 29.8 µM (active) and 26.6 µM (active); in assay [11] it was 23.9 µM [activator] (active) and 21.3 µM [activator] (active) and 34.7 µM [activator] (active); in assay [12], 11.9 µM (active) and 5.96 µM (active) and 5.45 µM (active); with Aromatase (Homo sapiens) it was 75 nM (active) and 53.1 nM (active) and 27.3 nM (active).

Consider `CC(C)(OOC(C)(C)c1ccccc1)c1ccccc1`, for which the Potency entry in [1], in assay [4], in assay [16], in assay [17], in assay [18] and in assay [5] was “inactive” each time. Further, the Potency result (in assay [19]; in assay [8]; in assay [9]; in assay [10]; with Aromatase (Homo sapiens)) was “inactive” each time. In addition, the Potency entry is “inactive and 54.5 µM (active)” in assay [2]; 30.6 µM (active) in assay [15]; 42.7 µM (active) in [6]; 53.7 µM (active) and 43.3 µM (active) in assay [7].

Consider `Nc1c(Cl)cc([N+](=O)[O-])cc1Cl`, for which the Potency result in assay [1], in assay [17], in assay [18], in assay [5], in assay [6] and in assay [7] was “inactive” in each case. Further, the Potency entry in assay [8], in assay [13], in assay [9], in assay [11], in [12] and in [14] was “inactive” each time. Also, the Potency entry (in [10]; with Aromatase (Homo sapiens)) was “inactive” in each case. Moreover, the Potency result in assay [3] is “inactive and 61.1 µM (active)”; in assay [15], “inactive and 61.1 µM (active)”; in assay [19], “inactive and 61.1 µM (active)”.

In the case of `C[C@]12CCC(=O)C[C@@H]1CC[C@@H]1[C@@H]2CC[C@]2(C)[C@@H](O)CC[C@@H]12`, the Potency in assay [2] was 26.6 µM (active) and inactive; in assay [7], 48 µM (active). The Potency result in assay [15], in assay [4], in [5], in [6], in [8] and in assay [9] was “inactive” each time. For the same molecule, the Potency result (in assay [10]; with Aromatase (Homo sapiens)) was “inactive” in each case.

Source of the values: PubChem BioAssay (Tox21).
